Compound activity: PubChem, National Center for Advancing Translational Sciences (NCATS)
Shown is part of a subset that was picked to be rich in hits.
Pf Dd2 growth = inhibitors of Plasmodium falciparum Dd2 growth | P. falciparum Dd2 growth, SYBR Green, 72 h | Potency, µM (top dose mostly 28.9 µM), most hits filed as inhibitors | 4.3% of 120,000 active | AID 1347417; active = well fitted inhibition curve with a large enough effect; note: nearly all actives have a fitted effect of over 65% in size
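Readout: SYBR Green fluorescence, 485 nm excitation, 535 nm emission, after ~16 h lysis at 37C. Before that, Dd2-infected red cells (2.5% hematocrit) grew 72 h with compound, 29 uM top final concentration.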
A number is an active result; i = inactive; ! = not active in a repeat; [ ] = remark or other dose.

SMILES | Pf Dd2 growth
COCC(=O)N1CCC2(C1)C(=O)N(CCc1ccccc1)c1ccccc12 (stereo not drawn) | i
CCC1=C(C(=O)OC)C(c2cc(OC)ccc2OC)N2C(CC(=O)NC3CC3)=CSC2=N1 (stereo not drawn) | i
COc1ccc2cc(C3CN(C(=O)c4ccc(C)cc4OC)CCO3)ccc2c1 (stereo not drawn) | i
CC(=O)N1CCc2cc(Br)cc(S(=O)(=O)N3CCC(C(=O)Nc4ccc(C(C)C)cc4)CC3)c21 | 10µM
COc1ccc(C(=O)N2CCC[C@H]2c2nc(-c3ccc(OC)c(OC)c3)no2)c(OC)c1 | i
CCOc1ccccc1C(=O)N1CCC(c2n[nH]c(=O)n2-c2ccccc2)CC1 | i
CCOc1ccccc1CNC(=O)c1cn(-c2ccc(OC)cc2)c(=O)c2ccccc12 | 8.9µM
O=C(CNC(=O)c1cnccn1)NC1CCCc2c1[nH]c1c(Cl)cccc21 (stereo not drawn) | i
COC(=O)c1ccc(COC(=O)C2=CN(C)S(=O)(=O)N=C2C)o1 | i
COc1ccc(F)c(CN2CCCC3(CCN(c4cc(C)nc(N)n4)C3)C2)c1 (stereo not drawn) | 3.98µM
COc1ccc(NC(=O)C2(C)CCc3cnc(N4CCOCC4)nc32)cc1 (stereo not drawn) | i
CCOC(=O)c1ccccc1NC(=O)Cn1c2ncccc2c(=O)n1-c1ccccc1 | i
CC(C)CCN1CC2(CCCN(C(=O)Cn3ccc(=O)[nH]c3=O)C2)CCC1=O (stereo not drawn) | i
O=S(=O)(Nc1nc2n(n1)C(c1ccc(F)cc1)C=C(c1ccc(Cl)cc1)N2)c1ccccc1 (stereo not drawn) | i
CC(C)c1ccc(NS(=O)(=O)c2cc(Br)cc3c2N(C(=O)C2CC2)CC3)cc1 | i
CCc1cc(NCCNC(=O)c2ccccc2Cl)n2nccc2n1 | i
Cc1ccc(C)c(NC(=O)CSc2nc(-c3ccccc3Cl)nc3c2Cc2c(CO)cnc(C)c2O3)c1 | i
COCCN1C(=O)c2ccccc2C(C(=O)Nc2ccc(NC(C)=O)cc2)C12CCCCC2 (stereo not drawn) | i
C[C@@H]1C(=O)O[C@H]2[C@H]1CC[C@@]1(C)Cc3sc(Nc4ccc(C(=O)O)cc4)nc3[C@@H](C)[C@H]21 | i
O=C(Nc1ccc(Cl)cc1Cl)c1cn2c(n1)CN(C(=O)c1cccnc1)CC2 | i
Cc1onc(-c2cnn(C)c2NCc2ccccc2)c1C(=O)N1CCC(c2ccccc2)CC1 | i
CCOc1ccc(CN2CCc3nc(Nc4ccc(OC)cc4OC)ncc3C2)cc1 | i
Cc1ccc(C(=O)N2CCc3sc(C(=O)NCc4ccc(N(C)C)cc4)cc3C2)cc1 | i
CN(C)c1ccc(C(=O)N2CCN(S(C)(=O)=O)[C@H](C(=O)N[C@@H](CC3CCCCC3)C(N)=O)C2)cc1 | i
COc1ccc([C@H]2C[C@@H](O)[C@@H](O)[C@@H]2NS(=O)(=O)c2ccc(C(F)(F)F)cc2)cc1 | i
SMILES | Pf Dd2 growth
C1CC(COCCc2noc(C3CNC3)n2)CCO1 | 11µM
O=C1NC2(Cc3ccccc31)CN(C(=O)c1ccc(Cl)cc1)C2 | i
CN1CCC(N2CC3(CCC2=O)CCN(C(=O)Cn2ccnc2)CC3)C1 (stereo not drawn) | i
CCCCNC(=O)c1c(C)oc2ncn(CC(C)C)c(=O)c12 | i
O=C(C1CC1)N1CCC2(C1)C(=O)N(CCc1ccccc1)c1ccccc12 (stereo not drawn) | 6.3µM!
COc1ccc2[nH]c3c(c2c1)CCNC31CCN(C(=O)Cc2ccncc2)CC1 | i
COCCNC(=O)[C@@H]1C[C@H](Oc2ccccc2)CN1C(=O)CCc1nc2ccccc2[nH]1 | i
O=C(C1CN(S(=O)(=O)c2ccccc2)CC12CCCCC2)N1CCOCC1 (stereo not drawn) | i
CC(=O)N1CCC2(C1)C(=NC1CCCC1)NC(=O)N2c1cccnc1 (stereo not drawn) | i
Cc1occc1C(=O)N1CCC2(CCCN(CC3CCCCC3)C2=O)C1 (stereo not drawn) | i
CCOC(=O)c1c(C)oc2nc(C)nc(NCc3ccc(Cl)cc3)c12 | i[5.79 µM]
Cn1cc(C#N)cc1C(=O)N1CCC2(CCC(=O)N(CCc3cnc[nH]3)C2)CC1 | i
c1ccc(-c2cc3c(cn2)CN(Cc2ccc4[nH]ccc4c2)CCN3)cc1 | 6.3µM
COc1cccc(C(=O)Nc2cccc(-c3nnc4n3CCCC4)c2)c1 | 5.6µM
CCOC(=O)c1[nH]c2c(c1Cc1ccccc1C)C(=O)CC(c1cc(OC)ccc1OC)C2 (stereo not drawn) | 5µM
Cc1cc(N2CCC(NS(=O)(=O)c3cn(C)c(C)n3)C2=O)ccc1F (stereo not drawn) | i
O=C(N[C@@H]1CNC[C@H]1O)C1CCN(c2nc(-c3ccccc3)nc3c2CCC3)CC1 | i
O=C(CCC1CCN(C(=O)c2ccccc2F)CC1)NCCCc1ccccc1 | i
OC1CC(c2cc(N3CCc4c(Cl)cccc4C3)ncn2)C1 (stereo not drawn) | i
Cc1nnc2n1CCC(NC(=O)c1cc(C3CC3)[nH]n1)CC2 (stereo not drawn) | i
COc1ccccc1N1CCN(C(=O)C2CCN(S(=O)(=O)c3cccc4nonc34)CC2)CC1 | i
O=C([C@@H]1C[C@H](Oc2ccccc2)CN1C(=O)c1ccn[nH]1)N1CCOCC1 | i
CCOc1ccccc1CNC(=O)c1nnn2cc(C)[nH]c(=O)c12 | 8.9µM
CN(C)c1nc2c(c(=O)[nH]1)CCN(Cc1ccc(F)c(Cl)c1)CC2 | i[5.79 µM]
COc1ccc(CC(=O)NCc2ccc3c(c2)CCN3C(=O)c2ccc(Cl)cc2)cc1OC | i
SMILES | Pf Dd2 growth
COc1ccc(NC(=O)N2CCc3c(C(=O)NC(C)C)cccc32)cc1 | i
COCC(=O)NC[C@@H]1CC[C@H]2C[C@@H]1C2(C)C | i
CCOC(=O)c1c(C)oc2nc(C)nc(NCC3CCN(Cc4ccc(Cl)cc4)CC3)c12 | 12.6µM
Cc1ccc(C(=O)NC2CCN(c3cc(-c4ccc(F)cc4)[nH]n3)CC2)cc1C | i
O=C1CC(c2ccccc2)N(C(=O)C2CC2)CCCCCCN1 (stereo not drawn) | i
CCOc1ccc(NC(=O)NCc2c(-n3cccc3)sc3c2CCCC3)cc1 | i
CCCN1CCN(C(=O)c2ccnc(C(C)C)n2)[C@H]2CS(=O)(=O)C[C@H]21 | i
COc1ncccc1CN(Cc1cccnc1OC)C[C@H]1COCc2nc3ccc(C)cc3n21 | 4.5µM
COc1ccc(C(=O)N[C@@H]2CCC[C@@H]2C(=O)N2CCCC2)cc1 | i
COc1ccc(CN2C[C@@H](CO)[C@H](C3CCN(C(C)=O)CC3)C2)cc1OC | i
O=C(Cn1nc2c(cc1=O)CCCC2)N1CCSCC1 | i
COc1cccc(CC(=O)N2CCC3(CC2)N(C)C(=O)CS3(=O)=O)c1 | i
O=C1CCCN1CCCN1C(=O)[C@@H]2C[C@@H](O)CN2C2(CN(Cc3ccoc3)C2)C1=O | i
CC(=O)N1CCc2c(sc3c2c(=O)n(-c2ccccc2)c(=O)n3Cc2cccc(C(F)(F)F)c2)C1 | 10µM
O=C(NCc1nnc2ccc(-c3ccccc3)nn12)c1ccco1 | i
Cc1cnc(C)c(-c2cc(O)c3c(c2)CN(C(=O)C2CCOC2)CCO3)n1 (stereo not drawn) | i
COC(=O)c1ccccc1N(C)S(=O)(=O)c1cc2c3c(c1)CC(=O)N3CCC2 | 7.9µM
Cc1ccc(NC(=O)Cn2c(N(C)Cc3ccccc3)nc(C)cc2=O)c(C)c1 | i
O=C1CC(c2ccccc2)N(Cc2ccc(F)c(F)c2)CCCCCN1 (stereo not drawn) | 10µM
CCc1cccc(-n2c(=O)c3cccnc3n2CC(=O)Nc2c(C)cc(C)cc2C)c1 | i
O=C1NCc2ccccc2CC12CCN(Cc1ccncc1)CC2 | i
CCN(CC)C(=O)c1sc2c(c1C)c(=O)n(-c1ccccc1)c(=O)n2Cc1cc(=O)n2ccccc2n1 | i
CC(C)CC(=O)N1CCC(Oc2ccccc2)C1 (stereo not drawn) | i
Cc1ccc(-c2cn(C3CN(C(=O)C(C)CN4CCOCC4)C3)nn2)cc1 (stereo not drawn) | i
Cc1ccc(OCC(=O)N2CCC3(CC2)CC(N(C(=O)NC(C)C)C2CC2)CCO3)cc1 (stereo not drawn) | i
Cc1ccc(NC(=O)[C@H]2CCC[C@H]2NC(=O)c2cnc(C)cn2)cc1 | i
